About 83,000 compounds went through this panel and 20% of them were active in at least one assay; those are over-represented in the sample as a whole.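 Interpretation: 100, growth as untreated; towards 0, rising growth inhibition; 0, no net growth; 0 to -100, cell death. Compounds scoring below 10 were considered active.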 Unmarked numbers belong to inactive results. Calls of active or inactive are those of the source.
System: HL-60(TB) leukemia
Assay: NCI-60 one-dose screen, 48 h (100 = growth as untreated, 0 = no growth, -100 = all killed)
Settings: 10 µM unless noted

| SMILES | growth |
| --- | --- |
| Cn1cc(-c2cc(N)n3nc(-c4cn(C)c5ccc(Cl)cc45)cc3n2)c2cc(Cl)ccc21 | 31.5% |
| Cc1cccc(/C=C/c2nn3c(-c4ccco4)nnc3s2)c1 | 86.2% |
| CN(C)c1ccc(/C=N/Nc2nc(N/N=C/c3ccc(N(C)C)cc3)nc(N3CCCCC3)n2)cc1 | -38% (active) |
| CC(=O)Nc1nc2c(s1)C1=CC[C@H]3[C@@H]4CC[C@H](C(C)=O)[C@@]4(C)CC[C@@H]3[C@@]1(C)CC2 | 52.5% |
| COc1ccc([C@@H]2c3[nH]c4ccccc4c3CC3C(=O)N(C4CCN(Cc5c(F)cccc5F)CC4)CC(=O)N32)c(OC)c1 (some centres not stated) | 39.6% [5.26 µM] |
| Cc1cccc2c3c(sc12)C(c1ccc(Cl)cc1)c1c(nc(CC(=O)Nc2ccccc2)[nH]c1=O)O3 (configuration not stated) | 71.3% |
| C/C(=N/N)c1nnn(-c2ccc(Br)cc2)c1C | 102% |
| O=c1[nH]c2cc(Cl)ccc2n1C1CCN(c2ccc3nnc(Cl)n3n2)CC1 | 93.1% |
| C[C@@H](Nc1c(C#N)cnc2ccc(-c3cnc(Cl)c(NS(C)(=O)=O)c3)cc12)c1ccccc1 | -28.4% (active) |
| NC(N)=Nc1ccc(Oc2cccc(NC(N)=Nc3ccc(Br)cc3)c2)cn1 | 64.8% |
| COc1ccc(OC)c(-c2nc(SCC(=O)c3ccc(Br)cc3)nc(Nc3ccc(S(N)(=O)=O)cc3)c2C#N)c1 | 25.9% |
| O=[N+]([O-])c1cc(/C=N/Nc2nc(N/N=C/c3ccc(Cl)c([N+](=O)[O-])c3)nc(N3CCCCC3)n2)ccc1Cl | 41.9% |

Source: PubChem BioAssay (NCI)
